Screening results deposited in PubChem by National Center for Advancing Translational Sciences (NCATS).
L3MBTL1 inh-1 = inhibitors of human L3MBTL1; hit rate 0.66% among 230,000; Potency, µM (top dose mostly 57.1 µM), actives largely listed as inhibitors; Q9Y468; AlphaScreen L3MBTL1–H3K9me1 peptide binding; note: nearly all actives have a fitted effect of over 60% in size
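First, the protein-peptide complex forms for 30 min at room temperature (L3MBTL1 50 nM, biotinylated H3K9me1 peptide 75 nM). Next, compounds are pin-transferred and incubated 30 min. Finally, AlphaScreen beads are added and read after 30 min.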
RECQ1 helicase = inhibitors of human RECQ1 DNA helicase; Potency, µM (top dose mostly 57.3 µM), actives largely listed as inhibitors; hit rate 0.54% among 240,000; AID 2549; RECQ1 DNA unwinding, red fluorescence kinetic read; note: nearly all actives have a fitted effect of over 30% in size
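50 nM RECQ1T1 preincubated 15 min with compound in Tris pH 8.0 buffer with MgCl2, DTT, Tween-20 and 2.5 ug/ml poly(dI-dC); started with 200 nM TAMRA/BHQ-2 forked duplex and 2 mM ATP. Unwinding read as fluorescence (525/598 nm), two reads 2 h apart.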
BLM helicase inh-1 = Bloom syndrome helicase (human) inhibition; recombinant BLM DNA unwinding, fluorescence dequenching; Potency, µM (titrated, usually from 56.1 µM), hits mostly inhibitors; hit rate 0.2% among 350,000; AID 2528; note: nearly all actives have a fitted effect of over 35% in size
WRN helicase inh-1 = WRN helicase (human) inhibition; WRN helicase unwinding, fluorescent forked duplex, kinetic; Potency, µM (highest dose often 114 µM), usual class: inhibitors; hit rate 0.46% among 360,000; AID 651768; note: nearly all actives have a fitted effect of over 55% in size
Target sequence (Q14191 whole entry, looked up): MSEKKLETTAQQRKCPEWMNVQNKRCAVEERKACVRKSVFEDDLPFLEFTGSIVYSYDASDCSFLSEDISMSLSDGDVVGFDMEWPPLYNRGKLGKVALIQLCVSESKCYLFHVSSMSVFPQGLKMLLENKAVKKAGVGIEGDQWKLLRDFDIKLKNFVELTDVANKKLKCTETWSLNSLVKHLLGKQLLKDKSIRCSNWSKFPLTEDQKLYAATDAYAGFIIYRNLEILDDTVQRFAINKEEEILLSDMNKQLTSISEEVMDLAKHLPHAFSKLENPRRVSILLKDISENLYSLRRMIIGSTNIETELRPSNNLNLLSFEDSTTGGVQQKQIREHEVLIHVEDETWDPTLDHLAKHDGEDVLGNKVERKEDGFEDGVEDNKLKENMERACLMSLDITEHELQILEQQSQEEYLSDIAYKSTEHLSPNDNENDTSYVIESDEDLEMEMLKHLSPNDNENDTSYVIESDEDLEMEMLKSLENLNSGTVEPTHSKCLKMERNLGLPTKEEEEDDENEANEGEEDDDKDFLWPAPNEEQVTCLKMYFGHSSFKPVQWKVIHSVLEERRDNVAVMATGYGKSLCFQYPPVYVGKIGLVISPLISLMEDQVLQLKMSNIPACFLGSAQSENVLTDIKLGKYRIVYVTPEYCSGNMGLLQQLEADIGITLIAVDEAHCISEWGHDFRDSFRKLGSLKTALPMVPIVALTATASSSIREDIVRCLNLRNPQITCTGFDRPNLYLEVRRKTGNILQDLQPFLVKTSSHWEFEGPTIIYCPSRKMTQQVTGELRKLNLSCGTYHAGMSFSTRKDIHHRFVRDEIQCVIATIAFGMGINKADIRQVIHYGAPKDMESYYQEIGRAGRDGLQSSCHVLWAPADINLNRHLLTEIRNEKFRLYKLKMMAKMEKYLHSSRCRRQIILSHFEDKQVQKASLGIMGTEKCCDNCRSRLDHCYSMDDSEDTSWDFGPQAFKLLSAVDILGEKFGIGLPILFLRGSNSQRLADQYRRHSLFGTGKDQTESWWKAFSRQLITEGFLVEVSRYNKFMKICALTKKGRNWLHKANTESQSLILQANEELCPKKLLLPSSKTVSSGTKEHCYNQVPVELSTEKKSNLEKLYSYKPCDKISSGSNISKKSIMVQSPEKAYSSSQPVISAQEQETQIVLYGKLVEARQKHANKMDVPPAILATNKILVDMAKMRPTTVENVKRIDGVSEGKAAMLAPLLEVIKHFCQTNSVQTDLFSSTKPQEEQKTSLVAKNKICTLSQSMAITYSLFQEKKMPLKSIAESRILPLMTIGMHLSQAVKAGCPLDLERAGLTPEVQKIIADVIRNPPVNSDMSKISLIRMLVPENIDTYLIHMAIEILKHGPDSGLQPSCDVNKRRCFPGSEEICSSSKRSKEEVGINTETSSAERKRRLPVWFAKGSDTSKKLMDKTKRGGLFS
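Kinetic red-fluorescence monitoring (525/598 nm) tracks WRN helicase activity after 100 nM fluorophore-quencher forked duplex and 2 mM ATP are added to 20 nM enzyme pretreated 15 min at room temperature with compound.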
FEN1 inh-1 = human FEN1 inhibition; P39748; Recombinant FEN1 flap cleavage, fluorescence, 15 min; Potency, µM (top dose mostly 114 µM), actives largely listed as inhibitors; hit rate 0.35% among 390,000; note: nearly all actives have a fitted effect of over 65% in size
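With each library titrated from low to high concentration, compounds met 10 nM FEN1 for 15 min at room temperature before 50 nM substrate was added; readings at 0 and 15 min fed four-parameter Hill curve fits.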
APE1 inh = inhibitors of human APE1 endonuclease. Potency, µM (highest dose often 65.8 µM), usual class: inhibitors. AID 2517. recombinant APE1, TAMRA/BHQ-2 abasic DNA cleavage fluorescence. P27695. hit rate 0.35% among 350,000; note: nearly all actives have a fitted effect of over 55% in size
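Readout is kinetic fluorescence (ex 525, em 598 nm) from cleavage of 50 nM TAMRA/BHQ-2 THF abasic duplex by 0.75 nM APE1, compound added 15 min beforehand at RT.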
L3MBTL1 inh-2 = blocks human L3MBTL1 methyl-lysine binding; hit rate 91% among 500; Potency, µM, actives largely listed as inhibitors; shares compounds with L3MBTL1 inh-1; AID 540279; L3MBTL1 methyl-lysine binding inhibition, biochemical qHTS; note: nearly all actives have a fitted effect of over 70% in size
AlphaScreen ctr2 = interferes with AlphaScreen signal in L3MBTL1 counterscreen; shares compounds with L3MBTL1 inh-1; AlphaScreen counterscreen, signal inhibition; Potency, µM (top dose mostly 57.1 µM), hits mostly inhibitors; 500 tested, under 10 active
FEN1 inh-2 = confirmation of human FEN1 inhibitors; shares compounds with FEN1 inh-1; FEN1 flap cleavage, TAMRA/BHQ2 fluorogenic DNA substrate; Potency, µM, hits mostly inhibitors; hit rate 79% among 880; AID 720498; note: nearly all actives have a fitted effect of over 60% in size
WRN helicase inh-2 = WRN helicase inhibition, cherry-pick retest; AID 720497; Potency, µM (titrated, usually from 57.1 µM), most hits filed as inhibitors; hit rate 63% among 610; WRN helicase DNA unwinding, fluorescence kinetic; shares compounds with WRN helicase inh-1; note: nearly all actives have a fitted effect of over 65% in size
TO displacement = binds DNA, flagged in WRN inhibitor counterscreen; shares compounds with WRN helicase inh-1; thiazole orange DNA binding displacement, fluorescence; Potency, µM (highest dose often 57.1 µM), actives largely listed as inhibitors; hit rate 10% among 610; AID 720499;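 note: drop in dye fluorescence marks compound binding to DNA; nearly all actives have a fitted effect of over 60% in size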
BLM helicase inh-2 = counter-screen for WRN helicase inhibitors: human BLM helicase inhibition. shares compounds with WRN helicase inh-1. Recombinant BLM helicase DNA unwinding, red fluorescence. Potency, µM (highest dose often 57.1 µM), most hits filed as inhibitors. hit rate 60% among 610. AID 720503; note: nearly all actives have a fitted effect of over 60% in size
Large screens that a line does not name were inactive (follow-up assays come after a bar, where shown). This is a sample that favours compounds with a hit; in the whole collection about 1% have one here. Calls come from the whole dose curve; as a rule, active = well fitted curve in the direction sought with a large enough effect; inconclusive = small, poorly fitted or top-dose-only effect, or another doubt; inactive = no such curve, though single readings can be large; an effect the other way counts as inactive or inconclusive.

COc1cc(C2c3c([nH]c(=O)[nH]c3=O)Nc3ccc4ccccc4c32)cc(OC)c1OC (stereo not given)	BLM helicase inh-1 25µM, WRN helicase inh-1 20µM, FEN1 inh-1 28µM (no result: L3MBTL1 inh-1) | FEN1 inh-2 30
O=C(N/N=C/c1ccc(-c2ccc(Cl)c(C(=O)O)c2)o1)c1cc2c(ccc3ccccc32)o1	WRN helicase inh-1 20µM, FEN1 inh-1 40µM (no result: L3MBTL1 inh-1) | FEN1 inh-2 21
Cc1cc(/C=C2\Sc3ccccc3N2C)cc(C)[n+]1CC1CCCO1 (stereo not given)	RECQ1 helicase inconclusive, WRN helicase inh-1 inconclusive, FEN1 inh-1 50µM, APE1 inh inconclusive | FEN1 inh-2 34
O=c1c2ccccc2c(/C=N/NS(=O)(=O)c2ccccc2)c(O)n1-c1ccccn1	WRN helicase inh-1 inconclusive | FEN1 inh-2 inconclusive
CCN(CC)c1ccc(/C=C/c2cccc[n+]2C)c(OC)c1	WRN helicase inh-1 79µM, FEN1 inh-1 inconclusive (no result: RECQ1 helicase) | FEN1 inh-2 27
CC1=C(C(=O)OC(C)C)C(c2ccc(Cl)cc2)n2c(s/c(=C\c3ccc(OCC(=O)O)cc3)c2=O)=N1 (stereo not given)	FEN1 inh-1 inconclusive, APE1 inh 6.7µM (no result: RECQ1 helicase) | FEN1 inh-2 67
CN(C)S(=O)(=O)c1cccc(NC(=S)N/N=C/c2ccc(O)c(O)c2O)c1	L3MBTL1 inh-1 1.6µM, WRN helicase inh-1 28µM, FEN1 inh-1 20µM, APE1 inh inconclusive | FEN1 inh-2 8.5
O=C1/C(=C\c2c(NCCOCCO)nc3ccccn3c2=O)SC(=S)N1Cc1ccco1	WRN helicase inh-1 22µM, FEN1 inh-1 inconclusive, APE1 inh inconclusive (no result: RECQ1 helicase) | FEN1 inh-2 85
COc1ccc2c(C)cc(SCC(=O)Nc3cc(C(N)=O)cc(C(N)=O)c3)nc2c1	FEN1 inh-1 inconclusive | FEN1 inh-2 inconclusive
CC1(C)CC(=O)c2c(oc3ccc(NS(=O)(=O)c4cccc5cccnc45)cc23)C1	none
Cc1c2c(cc3c1[nH]c1ccccc13)C=NCC2	FEN1 inh-1 50µM (no result: L3MBTL1 inh-1, RECQ1 helicase, BLM helicase inh-1, APE1 inh) | FEN1 inh-2 38
CC(C(=O)N(C)C1CCS(=O)(=O)C1)N1C(=O)/C(=C/c2ccc(F)cc2)SC1=S (stereo not given)	none (no result: L3MBTL1 inh-1, RECQ1 helicase)
COCCCNC(=O)/C(C#N)=C/c1ccc(OCC(=O)O)c(OC)c1	L3MBTL1 inh-1 3.5µM, WRN helicase inh-1 inconclusive, FEN1 inh-1 inconclusive | L3MBTL1 inh-2 2.1 | AlphaScreen ctr2 inconclusive | WRN helicase inh-2 19µM | TO displacement inconclusive | BLM helicase inh-2 5.4µM
CCN(CC(=O)NC1CCS(=O)(=O)C1)S(=O)(=O)c1ccc(Cl)c(C(F)(F)F)c1 (stereo not given)	none (no result: RECQ1 helicase, BLM helicase inh-1)
Cn1nc(-c2ccc(OCC(=O)Nc3ccc(Cl)cc3)cc2)c2ccccc2c1=O	FEN1 inh-1 inconclusive (no result: L3MBTL1 inh-1, RECQ1 helicase, WRN helicase inh-1, APE1 inh) | FEN1 inh-2 34
CCCN(C)C1CN(Cc2cn(Cc3cccc(Cl)c3)nn2)S(=O)(=O)C1 (stereo not given)	none (no result: L3MBTL1 inh-1, RECQ1 helicase, BLM helicase inh-1, FEN1 inh-1, APE1 inh)
Cc1cc(C)cc(OCCOCCn2c(-c3ccc(Cl)cc3)nc3ccccc3c2=O)c1	none (no result: L3MBTL1 inh-1, RECQ1 helicase, WRN helicase inh-1, APE1 inh)
CCc1ccc(-n2nc(C)c3c(C)cc(=O)n(CC(=O)Nc4ccc(OC)c(OC)c4)c32)cc1	none (no result: L3MBTL1 inh-1, RECQ1 helicase, WRN helicase inh-1, APE1 inh)
COc1cc(C2c3c([nH]c(=O)[nH]c3=O)Nc3ccc4ccccc4c32)ccc1O (stereo not given)	L3MBTL1 inh-1 inconclusive, WRN helicase inh-1 inconclusive, FEN1 inh-1 inconclusive
COc1ccccc1-c1ccc2nnc(SC)n2n1	none (no result: L3MBTL1 inh-1, RECQ1 helicase)
O=C(Nc1ccc(S(=O)(=O)O)cc1)c1ccc2c(c1)S(=O)(=O)c1ccccc1C2=O	FEN1 inh-1 45µM (no result: L3MBTL1 inh-1, RECQ1 helicase, BLM helicase inh-1, APE1 inh) | FEN1 inh-2 76
